Values joined by “and” are separate entries in the source; they are usually repeats but may differ in a detail not shown here. Equal entries are not always repeated. Records with an inconclusive call do not appear. A number with no mark means an inactive call. Active and inactive are the calls of the source. Calls follow the shape of the dose curve; as a rule, active = well fitted inhibition curve with a large enough effect; inconclusive = small, poorly fitted or top-dose-only effect; inactive = flat fitted curve, though single readings scatter.
How the values were obtained:
[1] = Drug repurposing screens with cells derived from glioblastoma tumor samples (AID 1345199); conditions: GBM patient neurospheres viability, ATP luminescence, 48 h; also: nearly all actives have a fitted effect of over 40% in size
How it was run: (§1)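 Four patient lines of CD133+ GBM neurospheres were screened at several concentrations; hits were retested in those lines plus three slower-growing GBM lines, using 48-hour treatment and ATP-based viability.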

[2] = system: astro; assay: as above; conditions: viability, ATP luminescence, 48 h; series mostly up to 45.9 µM
How it was run: as §1

[3] = at 45.9 µM (top of the series), tumour line B
[4] = at 45.9 µM (top of the series), tumour line D
[5] = at 46 µM (top of the series), tumour line A
[6] = at 46.1 µM (top of the series), tumour line C
[7] = at 20 µM (top of the series), tumour line C
[8] = at 21.2 µM (top of the series), tumour line B
[9] = at 21.2 µM (top of the series), tumour line D
[10] = at 21.3 µM (top of the series), tumour line A
% is scaled to controls: 0 for no effect and ±100 for the full control effect; potency is read from the fitted curve at half-maximal effect.

Compound	activity, negative = cell killing [1, 3]	activity, negative = cell killing [1, 4]	activity, negative = cell killing [1, 5]	activity, negative = cell killing [1, 6]	Potency [2]	activity, negative = cell killing [1, 7]	activity, negative = cell killing [1, 8]	activity, negative = cell killing [1, 9]	activity, negative = cell killing [1, 10]	Potency ([1]; tumour line A)
CC(=O)OCC1=C(C(=O)O)N2C(=O)[C@@H](NC(=O)Cc3ccccc3)[C@H]2SC1	-6.43%	-15.2%	-28.6%	-24%	inactive	–	–	–	–	–
CO/N=C(\C(=O)N[C@@H]1C(=O)N2C(C(=O)O)=C(C[N+]3(C)CCCC3)CS[C@H]12)c1csc(N)n1	-2.14%	5.4%	-4.98%	-21.1%	inactive	–	–	–	–	–
CN1C(=O)OC(C)(C)C1=O	–	–	–	–	inactive	-9%	0.292%	-3.8%	-18.7%	–
CC(=O)Nc1ccc(OC(=O)c2ccccc2O)cc1	-6.12%	-8.68%	-14.5%	-22.3%	inactive	–	–	–	–	–
O=C(O)c1ccc(NC(=O)[C@H](Cc2ccc(O)cc2)NC(=O)c2ccccc2)cc1	-3.63%	-4.5%	-23.1%	-6.93%	inactive	–	–	–	–	–
CCOC(=O)[C@@H](N)CS	-8.18%	-11.2%	-24.4%	1.04%	inactive	–	–	–	–	–
O=C(Cc1cccs1)N[C@@H]1C(=O)N2C(C(=O)[O-])=C(C[n+]3ccccc3)CS[C@H]12	-13.3%	8.29%	-29.7%	-10.2%	inactive	–	–	–	–	–
C=N[C@@H](C(=O)N[C@@H]1C(=O)N2[C@@H]1SC(C)(C)[C@@H]2C(=O)O)c1ccccc1	-11%	-11.4%	-8.19%	-15.6%	inactive	–	–	–	–	–
Cc1cc(C(=O)NCCc2ccc(S(=O)(=O)NC(=O)NN3CCCCCC3)cc2)no1	-15.9%	-13.6%	-31.1%	-10.9%	inactive	–	–	–	–	–
CC(C)[C@H](N)C(=O)OCC(CO)OCn1cnc2c(=O)[nH]c(N)nc21 (stereo not given in full)	-16.2%	-11.6%	-27%	-25.2%	inactive	–	–	–	–	–
NS(=O)(=O)c1cc2c(cc1Cl)NC(Cc1ccccc1)NS2(=O)=O (stereo not given)	4.57%	9.26%	-28.7%	0.872%	inactive	–	–	–	–	–
H-RKDVY-OH	-2.29%	4.86%	-6.05%	-18.9%	inactive	–	–	–	–	–
CC(C)(CO)[C@@H](O)C(=O)NCCCC(=O)O	2.97%	-4.32%	-3.96%	-7.77%	inactive	–	–	–	–	–
O=C(O)c1cc(N=Nc2ccc(O)c(C(=O)O)c2)ccc1O	-10.7%	-13.9%	-13.2%	-29.5%	inactive	–	–	–	–	–
CNC(=O)c1c(I)c(C(=O)NCC(=O)Nc2c(I)c(C(=O)O)c(I)c(C(=O)NCCO)c2I)c(I)c(N(C)C(C)=O)c1I	-2.37%	-21.2%	-7.61%	3.32%	inactive	–	–	–	–	–
O=P(O)(O)OC[C@H]1O[C@](O)(COP(=O)(O)O)[C@@H](O)[C@@H]1O	-4.16%	-21.7%	-47.3%	-3.41%	inactive	–	–	–	–	–
CC(C)(C)NCC(O)CSc1nc(-c2ccc(C(N)=O)s2)cs1 (stereo not given)	-20.2%	-9.92%	–	-12.2%	inactive	–	–	–	–	17.8 µM (active)
NC(=O)[C@@H]1CCCN1C(=O)[C@H](Cc1cnc[nH]1)NC(=O)[C@@H]1CCC(=O)N1	-8.63%	6.97%	-26.1%	5.62%	inactive	–	–	–	–	–
C=Cc1c(C)c2cc3nc(cc4[nH]c(cc5nc(cc1[nH]2)C(C)=C5CCC(=O)OC)c(CCC(=O)O)c4C)[C@@]1(C)C3=CC=C(C(=O)OC)[C@H]1C(=O)OC	-5.62%	-3.48%	-5.65%	-20.1%	inactive	–	–	–	–	–
CCN1C(=O)NC(c2ccccc2)C1=O (stereo not given)	–	–	–	–	inactive	-11.1%	-3.29%	-11.8%	-9.7%	–
CC(C)(CO)[C@@H](O)C(=O)NCCC(=O)NCCSSCCNC(=O)CCNC(=O)[C@H](O)C(C)(C)CO	-16.4%	-15.1%	-16.6%	-15.9%	inactive	–	–	–	–	–

Compound	activity, negative = cell killing [1, 3]	activity, negative = cell killing [1, 4]	activity, negative = cell killing [1, 5]	activity, negative = cell killing [1, 6]	Potency [2]	activity, negative = cell killing [1, 7]	activity, negative = cell killing [1, 8]	activity, negative = cell killing [1, 9]	activity, negative = cell killing [1, 10]	Potency ([1]; tumour line A)
CN1CCC(OC(=O)C(Oc2ccc(Cl)cc2)Oc2ccc(Cl)cc2)CC1	-23.9%	-4.4%	-21%	-21%	inactive	–	–	–	–	–
CC[C@H](C)[C@@H]1NC(=O)[C@H](Cc2ccc(O)cc2)NC(=O)[C@@H](N)CSSC[C@@H](C(=O)N2CCC[C@H]2C(=O)N[C@@H](CC(C)C)C(=O)NCC(N)=O)NC(=O)[C@H](CC(N)=O)NC(=O)[C@H](CCC(N)=O)NC1=O	-4.51%	-1.96%	-11.4%	-6.16%	inactive	–	–	–	–	–
C[C@@](Cc1ccc(O)c(O)c1)(NN)C(=O)O	-16.8%	-8.91%	-39.3%	-14.3%	inactive	–	–	–	–	–
CC(C)[C@@H]1CC[C@@H](C)C[C@H]1OC(=O)c1ccccc1O	-16.3%	-12.7%	-21.2%	-34.9%	inactive	–	–	–	–	–
CN1c2c(nc(N)[nH]c2=O)NCC1CNc1ccc(C(=O)NC(CCC(=O)O)C(=O)O)cc1 (stereo not given)	-12%	-5.57%	-17.5%	-2.53%	inactive	–	–	–	–	–
O=C1CCC(=O)N1CO	-0.626%	-0.644%	-17%	-0.827%	inactive	–	–	–	–	–
NC(=O)CC[C@@H]1NC(=O)[C@H](Cc2ccccc2)NC(=O)[C@H](Cc2ccc(O)cc2)NC(=O)[C@@H](N)CSSC[C@@H](C(=O)N2CCC[C@H]2C(=O)N[C@@H](CCCN=C(N)N)C(=O)NCC(N)=O)NC(=O)[C@H](CC(N)=O)NC1=O	-4.7% and -11.9%	-8.98% and -1.09%	-23.2%	9.23% and 16.1%	inactive	–	–	–	–	–
CC(=O)[C@@]1(O)CC[C@H]2[C@@H]3C=C(Cl)C4=CC(=O)[C@@H]5C[C@@H]5[C@]4(C)[C@H]3CC[C@@]21C	-14.4%	-9.17%	-35.1%	-13.6%	inactive	–	–	–	–	–
O=C(O)CCC/C=C\C[C@@H]1[C@@H](/C=C/[C@@H](O)COc2cccc(Cl)c2)[C@H](O)C[C@@H]1O	-7.43%	0.189%	-25.8%	-22.5%	inactive	–	–	–	–	–
CCC(O)c1ccccc1 (stereo not given)	-1.17%	0.662%	-1.63%	4.78%	inactive	–	–	–	–	–
c1ccc(-n2cnnn2)cc1	-15%	5.06%	-23.5%	-0.778%	inactive	–	–	–	–	–
CC(C)c1ncc([N+](=O)[O-])n1C	-8.02%	-13.9%	-13.9%	-14.5%	inactive	–	–	–	–	–
FC(F)OC(Cl)C(F)(F)F (stereo not given)	-4.99%	-20.2%	-34.3%	-9.7%	inactive	–	–	–	–	–
CC(/C=C/C=C(\C)C(=O)O[C@@H]1O[C@H](CO[C@@H]2O[C@H](CO)[C@@H](O)[C@H](O)[C@H]2O)[C@@H](O)[C@H](O)[C@H]1O)=C\C=C\C=C(C)\C=C\C=C(/C)C(=O)O[C@@H]1O[C@H](CO[C@@H]2O[C@H](CO)[C@@H](O)[C@H](O)[C@H]2O)[C@@H](O)[C@H](O)[C@H]1O	-13.5%	5.42%	-21.7%	10.7%	inactive	–	–	–	–	–
O=C(O)c1ccc(NC2OC[C@@H](O)[C@H](O)[C@H]2O)cc1 (stereo not given in full)	-2.93%	0.684%	-26.5%	-13.1%	inactive	–	–	–	–	–
CC1(C)[C@H]2CC[C@]1(C)[C@H](O)C2	-3.63%	-3.69%	-22.7%	-20.6%	inactive	–	–	–	–	–
CCCOC(=O)c1ccccc1O	-5.91%	2.55%	-23.3%	-5.92%	inactive	–	–	–	–	–
COc1cc2c(cc1OC)[C@@H](c1ccccc1)CN(C)CC2	-22%	-9.13%	–	-17.9%	inactive	–	–	–	–	20 µM (active)
c1ccc2cc(C3=NCCN3)ccc2c1	-16.9%	-20.8%	–	-24%	inactive	–	–	–	–	11.2 µM (active)
CCCc1nc(C(C)(C)O)c(C(=O)OCc2oc(=O)oc2C)n1Cc1ccc(-c2ccccc2-c2nn[nH]n2)cc1	-17.3%	-13.8%	-13%	-13.1%	inactive	–	–	–	–	–
CCCCC(CC)CCC(CC(C)C)OS(=O)(=O)O (stereo not given)	-14.6% and -5.66%	-13.9% and 2.49%	-21.7% and -3.22%	-16.9% and 4.88%	inactive	–	–	–	–	–
